Measured values published in PubChem BioAssay (Tox21).
“And” between values parts separate entries of the source, which are not always exact repeats. Equal entries are not always repeated. Records with an inconclusive call do not appear. A call without a number means that no potency is given here. More than one record can exist for a structure, and the calls need not agree. The source made the active and inactive calls. Unless noted, calls follow the shape of the dose curve; as a rule, active = well fitted curve in the direction sought with a large enough effect in the repeat runs; inconclusive = weak or mixed curves; inactive = no such curve, though single readings can be large; an effect the other way counts as inactive or inconclusive.

What was measured:
[1] = molecular target: Thyrotropin receptor (Homo sapiens) (UniProt P16473); assay: qHTS assay to identify small molecule antagonists of the thyroid stimulating hormone receptor (TSHR) signaling pathway (AID 1259385; calls by dose curve; also: nearly all actives have a fitted effect of over 20% in size; also: potency is read from the fitted curve at half-maximal effect)
Chain of Thyrotropin receptor (Homo sapiens) (P16473 whole entry, looked up): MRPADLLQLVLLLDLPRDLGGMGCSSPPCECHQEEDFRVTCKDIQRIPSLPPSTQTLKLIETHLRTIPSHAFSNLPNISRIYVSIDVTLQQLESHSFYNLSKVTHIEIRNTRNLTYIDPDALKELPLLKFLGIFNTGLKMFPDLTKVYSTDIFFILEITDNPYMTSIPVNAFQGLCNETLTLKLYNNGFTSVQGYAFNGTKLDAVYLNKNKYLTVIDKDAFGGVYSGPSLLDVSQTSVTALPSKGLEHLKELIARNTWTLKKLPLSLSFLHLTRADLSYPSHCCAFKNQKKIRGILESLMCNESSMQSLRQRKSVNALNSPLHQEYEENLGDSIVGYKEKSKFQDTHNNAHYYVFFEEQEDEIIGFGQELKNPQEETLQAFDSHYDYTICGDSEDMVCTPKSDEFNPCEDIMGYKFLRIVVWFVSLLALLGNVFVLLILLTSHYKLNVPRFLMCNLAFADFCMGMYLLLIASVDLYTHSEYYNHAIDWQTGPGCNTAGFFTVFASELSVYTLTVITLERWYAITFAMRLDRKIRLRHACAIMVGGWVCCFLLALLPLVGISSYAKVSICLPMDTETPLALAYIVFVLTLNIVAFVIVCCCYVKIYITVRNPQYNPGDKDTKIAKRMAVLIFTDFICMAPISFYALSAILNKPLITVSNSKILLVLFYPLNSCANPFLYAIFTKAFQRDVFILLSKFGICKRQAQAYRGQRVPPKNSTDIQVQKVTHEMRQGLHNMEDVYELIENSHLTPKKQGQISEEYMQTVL
In short: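 TSHR-HEK293 cells were plated and held 18 h at 37C/5% CO2, then given compound plus Ro20-1724 and stimulated with TSH at 1.5 ng/mL final. After 30 min at room temperature, cAMP was detected with cAMP-d2/anti-cAMP-cryptate (1 h) by fluorescence.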

[2] = qHTS assay to identify small molecule agonists of the estrogen receptor alpha (ER-alpha) signaling pathway in the presence of an antagonist - cell viability counter screen (AID 1259386);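 also: cells exposed to compounds for 22 h at 37 °C before the viability read; nearly all actives have a fitted effect of over 30% in size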; also: potency is read from the fitted curve at half-maximal effect
In short: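 Read-out: CellTiter-Fluor fluorescence after 1hr reagent incubation, measured in the same wells as the luciferase readout. VM7Luc4E2 cells were exposed to 15 compound concentrations with 10.0nM ICI-182,780 for 22hr at 37C.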

[3] = molecular target: Progesterone receptor (Homo sapiens) (UniProt P06401); assay: qHTS assay to identify small molecule agonists of the progesterone receptor (PR) signaling pathway (AID 1346784; calls by dose curve; also: nearly all actives have a fitted effect of over 30% in size; also: potency is read from the fitted curve at half-maximal effect)
Chain of Progesterone receptor (Homo sapiens) (P06401 whole entry, looked up): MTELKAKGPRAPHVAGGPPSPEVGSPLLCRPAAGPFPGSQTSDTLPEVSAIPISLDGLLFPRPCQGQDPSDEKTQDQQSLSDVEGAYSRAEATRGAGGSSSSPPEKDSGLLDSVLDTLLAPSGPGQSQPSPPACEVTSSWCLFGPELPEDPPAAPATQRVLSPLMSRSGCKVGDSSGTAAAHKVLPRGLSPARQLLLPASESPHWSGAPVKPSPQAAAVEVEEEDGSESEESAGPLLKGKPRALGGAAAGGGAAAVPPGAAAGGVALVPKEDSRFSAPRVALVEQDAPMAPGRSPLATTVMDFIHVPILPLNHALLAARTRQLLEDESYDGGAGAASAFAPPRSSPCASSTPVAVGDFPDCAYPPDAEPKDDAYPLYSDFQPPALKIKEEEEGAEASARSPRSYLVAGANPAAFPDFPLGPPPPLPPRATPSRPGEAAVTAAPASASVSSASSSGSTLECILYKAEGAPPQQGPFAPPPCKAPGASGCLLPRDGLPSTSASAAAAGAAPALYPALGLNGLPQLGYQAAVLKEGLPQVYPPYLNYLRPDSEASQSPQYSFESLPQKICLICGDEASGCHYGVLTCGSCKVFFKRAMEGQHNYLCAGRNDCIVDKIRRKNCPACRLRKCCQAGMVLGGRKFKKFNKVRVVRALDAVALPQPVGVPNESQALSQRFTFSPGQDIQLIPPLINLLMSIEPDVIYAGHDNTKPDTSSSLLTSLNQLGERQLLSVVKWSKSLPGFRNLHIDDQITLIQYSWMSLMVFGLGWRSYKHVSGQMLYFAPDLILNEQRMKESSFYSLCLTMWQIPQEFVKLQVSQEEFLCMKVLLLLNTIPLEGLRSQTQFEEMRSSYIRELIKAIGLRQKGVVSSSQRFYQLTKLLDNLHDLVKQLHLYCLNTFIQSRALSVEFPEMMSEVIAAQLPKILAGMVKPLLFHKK
In short: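 Using charcoal-stripped serum (2%) to limit endogenous steroids, PR-UAS-bla HEK 293T cells received compounds for 16 hr at 37C after 6 hr plating; beta-lactamase FRET fluorescence was recorded following 2 hr substrate loading at room temperature.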

[4] = qHTS assay to identify small molecule antagonists of the progesterone receptor (PR) signaling pathway - cell viability counter screen (AID 1346798); also: nearly all actives have a fitted effect of over 50% in size; also: potency is read from the fitted curve at half-maximal effect
In short: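 ATP content as viability readout: CellTiter-Glo luminescence, 30 min room temperature, in PR-UAS-bla HEK293T cells after 16 hr compound/R5020 treatment at 37C and 5% CO2.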

[5] = qHTS assay to identify small molecule agonists of the progesterone receptor (PR) signaling pathway - cell viability counter screen (AID 1346799; calls by dose curve; also: nearly all actives have a fitted effect of over 45% in size; also: potency is read from the fitted curve at half-maximal effect)
In short: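 Cytotoxicity in PR-bla HEK293T cells: 16 h compound, 37C; CellTiter-Glo added post-FRET read; luminescence after 30 min RT.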

[6] = qHTS assay to identify small molecule antagonists of the TGF-beta/Smad signaling pathway - cell viability counter screen (AID 1346824); also: nearly all actives have a fitted effect of over 50% in size; also: potency is read from the fitted curve at half-maximal effect
In short: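 SBE-bla HEK 293T cells were plated overnight at 37 C, then given compounds in DMSO plus TGF-beta1 (added as 0.25 ng/mL solution) for 5 hr. After the bla read, CellTiter-Glo was added to the same wells and luminescence read after 30 min at room temperature.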

[7] = qHTS assay to identify small molecule agonists of the TGF-beta/Smad signaling pathway - cell viability counter screen (AID 1346829); also: nearly all actives have a fitted effect of over 45% in size; also: potency is read from the fitted curve at half-maximal effect
In short: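 Same-well cytotoxicity: CellTiter-Glo added after the 2 hr room-temperature beta-lactamase substrate step, luminescence measured 30 min later; cells had 5 hr of compound at 37 C.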

[8] = qHTS assay to identify small molecule agonists of the TGF-beta/Smad signaling pathway (AID 1346859; active = well fitted activation curve with a large enough effect in the signal ratio in the repeat runs, not every such curve was filed as active; the % refers to the signal ratio; also: series mostly up to about 77 µM)
In short: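 Stable Smad binding element-beta-lactamase HEK 293T cells; 5 hr compound exposure at 37 C under 5% CO2; 2 hr room-temperature substrate step; fluorescence excited at 405 nm, collected at 460 nm and 530 nm.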

[9] = molecular target: Thyrotropin-releasing hormone receptor (Homo sapiens) (UniProt P34981); assay: qHTS assay to identify small molecule antagonists of the thyrotropin-releasing hormone receptor (TRHR) signaling pathway (AID 1346877; active = well fitted inhibition curve with a large enough effect in the repeat runs, not every such curve was filed as active; also: potency is read from the fitted curve at half-maximal effect)
Chain of Thyrotropin-releasing hormone receptor (Homo sapiens) (P34981 whole entry, looked up): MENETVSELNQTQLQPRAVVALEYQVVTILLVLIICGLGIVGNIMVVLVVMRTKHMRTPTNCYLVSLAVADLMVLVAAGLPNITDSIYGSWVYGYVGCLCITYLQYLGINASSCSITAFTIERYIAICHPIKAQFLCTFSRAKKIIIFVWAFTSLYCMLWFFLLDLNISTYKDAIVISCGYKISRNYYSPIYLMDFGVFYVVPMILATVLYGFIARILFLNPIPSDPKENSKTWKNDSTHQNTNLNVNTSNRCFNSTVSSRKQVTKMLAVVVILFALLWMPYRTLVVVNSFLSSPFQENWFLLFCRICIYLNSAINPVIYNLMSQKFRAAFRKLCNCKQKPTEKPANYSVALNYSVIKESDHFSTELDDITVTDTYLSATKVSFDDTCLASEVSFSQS
In short: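 HEK293/TRHR cells, 18 h, 37 °C; Ca2+ dye 2 h; cpd 5 min RT; TRH 1 nM final; fluorescence read 3 min, 1 s intervals; 15 concs, triplicate.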

[10] = Human pregnane X receptor (PXR) small molecule agonists, qHTS cell viability counter screen (AID 1346977); also: nearly all actives have a fitted effect of over 50% in size; also: potency is read from the fitted curve at half-maximal effect
In short: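 Readout is CellTiter-Fluor fluorescence from PXR-Luc HepG2 cells. Plated cells rested 5hr, then were treated with compounds for 24hr at 37C and 5% CO2, with reagent present during the last hour.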

[11] = Caspase-3/7 induction in HepG2 cells by small molecules, qHTS assay (AID 1346978); also: nearly all actives have a fitted effect of over 15% in size; also: potency is read from the fitted curve at half-maximal effect
In short: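 Wild-type HepG2 cells (2,000/well) were settled 5 h at 37 C, 5% CO2, then exposed to compounds in DMSO for 17 h. Caspase-3/7 activity was read by luminescence 30 min after adding Caspase-Glo 3/7 reagent at room temperature.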

[12] = Caspase-3/7 induction in CHO-K1 cells by small molecules, qHTS cell viability counter screen (AID 1346979); also: nearly all actives have a fitted effect of over 35% in size; also: potency is read from the fitted curve at half-maximal effect
In short: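 To flag cytotoxic compounds, treated CHO-K1 wild-type cells were given CellTiter-Fluor at 16hr and read fluorescently after 1hr at 37C; the caspase-3/7 luminescence was measured in these same wells.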

[13] = Caspase-3/7 induction in CHO-K1 cells by small molecules, qHTS assay (AID 1346980); also: nearly all actives have a fitted effect of over 15% in size; also: potency is read from the fitted curve at half-maximal effect
In short: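 Wild-type cells were seeded at 1,500 per well and settled 5 hr at 37 C, 5% CO2, then exposed to DMSO-dissolved compounds for 17 hr. Caspase-Glo 3/7 reagent was added, and luminescence was read after 30min at room temperature.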

[14] = Caspase-3/7 induction in HepG2 cells by small molecules, qHTS cell viability counter screen (AID 1346981); also: nearly all actives have a fitted effect of over 30% in size; also: potency is read from the fitted curve at half-maximal effect
In short: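 Fluorescence read-out of live-cell protease activity (CellTiter-Fluor) after 1 hr with reagent. This was measured in the same wells as the caspase-3/7 luminescence, on HepG2 cells exposed to DMSO-dissolved compounds for 16 hr at 37 C.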

[15] = molecular target: Nuclear receptor subfamily 1 group I member 2 (Homo sapiens) (UniProt O75469); assay: Human pregnane X receptor (PXR) small molecule agonists, qHTS assay (AID 1346982); also: nearly all actives have a fitted effect of over 35% in size; also: potency is read from the fitted curve at half-maximal effect
Chain of Nuclear receptor subfamily 1 group I member 2 (Homo sapiens) (O75469 whole entry, looked up): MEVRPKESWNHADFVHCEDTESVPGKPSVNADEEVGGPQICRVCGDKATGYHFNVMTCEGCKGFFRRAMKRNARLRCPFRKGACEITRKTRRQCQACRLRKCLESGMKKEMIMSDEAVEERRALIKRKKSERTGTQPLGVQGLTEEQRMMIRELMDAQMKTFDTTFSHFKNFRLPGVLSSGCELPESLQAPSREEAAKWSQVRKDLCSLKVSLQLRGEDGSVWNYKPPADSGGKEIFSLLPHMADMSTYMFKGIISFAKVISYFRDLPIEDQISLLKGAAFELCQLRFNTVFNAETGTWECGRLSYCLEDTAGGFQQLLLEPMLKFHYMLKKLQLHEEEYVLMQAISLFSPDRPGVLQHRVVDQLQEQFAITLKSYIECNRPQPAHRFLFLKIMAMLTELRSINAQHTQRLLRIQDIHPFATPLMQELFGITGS
In short: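 HepG2 PXR-Luc reporter line, 5% charcoal-stripped FBS; 5 hr pre-incubation, compound (DMSO) 24 hr at 37 C/5% CO2; ONE-Glo 30 min RT; luminescence read-out.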

[16] = molecular target: Nuclear receptor subfamily 1 group I member 2 (Rattus norvegicus) (UniProt Q9R1A7); assay: Rat pregnane X receptor (rPXR) activation by small molecules, qHTS assay (AID 1346983); details: rPXR luciferase reporter cells, One-Glo luminescence, 24 h; max activation: stronger effect = higher value; also: nearly all actives have a fitted effect of over 20% in size
Chain of Nuclear receptor subfamily 1 group I member 2 (Rattus norvegicus) (Q9R1A7 whole entry, looked up): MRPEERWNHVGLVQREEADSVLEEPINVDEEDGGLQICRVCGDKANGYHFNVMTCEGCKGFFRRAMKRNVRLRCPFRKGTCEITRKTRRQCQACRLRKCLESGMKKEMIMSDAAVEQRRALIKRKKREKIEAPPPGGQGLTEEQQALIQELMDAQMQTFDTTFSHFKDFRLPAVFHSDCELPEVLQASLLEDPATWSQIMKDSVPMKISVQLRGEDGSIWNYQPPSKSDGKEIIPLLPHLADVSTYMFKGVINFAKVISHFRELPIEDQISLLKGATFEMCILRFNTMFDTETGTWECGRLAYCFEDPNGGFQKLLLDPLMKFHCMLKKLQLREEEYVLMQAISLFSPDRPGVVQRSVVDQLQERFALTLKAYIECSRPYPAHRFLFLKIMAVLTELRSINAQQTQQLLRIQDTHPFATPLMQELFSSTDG
In short: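 Cell-based rPXR luciferase reporter assay, 2,000 cells per well, rested 5hr at 37 C before compound addition in DMSO, then 24 hr at 37 C. One-Glo reagent was added and luminescence read after 30 min at room temperature.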

[17] = molecular target: Nuclear receptor subfamily 1 group I member 2 (Homo sapiens) (UniProt O75469); assay: CYP3A4 induction through human pregnane X receptor (PXR) by small molecules, qHTS assay (AID 1346984); also: nearly all actives have a fitted effect of over 40% in size
In short: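 HepG2-derived DPX-2 line carrying PXR plus a CYP3A4-promoter luciferase reporter; cells plated 5 hr, compound-exposed 24 hr at 37C. CYP3A4 activity probed with 3uM (final) Luciferin-IPA for 3hr, then luciferase read after One-Glo.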

[18] = molecular target: Nuclear receptor subfamily 1 group I member 2 (Homo sapiens) (UniProt O75469); assay: Human pregnane X receptor (PXR) activation by small molecules, qHTS assay (AID 1346985); also: nearly all actives have a fitted effect of over 40% in size
In short: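 DPX-2 cells (HepG2 co-transfected with a PXR response element and a CYP3A4-promoter luciferase construct) were seeded at 2,000 per well, rested 5 hr at 37C, then exposed to DMSO-dissolved compounds for 24 hr. Activation was read as luciferase luminescence.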

[19] = molecular target: Progesterone receptor (Homo sapiens) (UniProt P06401); assay: qHTS assay to identify small molecule antagonists of the progesterone receptor (PR) signaling pathway (AID 1346795; active = well fitted inhibition curve with a large enough effect in the signal ratio in the repeat runs, not every such curve was filed as active; the % refers to the signal ratio; also: potency is read from the fitted curve at half-maximal effect)
In short: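 Inhibition of R5020-induced (1 nM final) beta-lactamase reporter signal in PR-UAS-bla HEK293T cells was scored by FRET fluorescence after overnight (16 hr) compound treatment.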

[20] = molecular target: Thyrotropin-releasing hormone receptor (Homo sapiens) (UniProt P34981); assay: qHTS assay to identify small molecule agonists of the thyrotropin-releasing hormone receptor (TRHR) signaling pathway (AID 1346891; calls by dose curve;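 also: HEK293 cells expressing TRHR with calcium dye readout; series mostly up to about 58 µM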)
In short: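 In 1536-format, 1500 TRHR-Hek293 cells per well grew 18 h, took up calcium dye for 2 h at 37 °C, received compound, and were read kinetically; 15-point titrations, triplicates.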

Compound | Potency [1] | Potency [2] | Potency [3] | Potency [4] | Potency [5] | Potency [6] | Potency [7] | outcome [8] | Potency [9] | Potency [10] | Potency [11] | Potency [12] | Potency [13] | Potency [14] | Potency [15] | max activation [16] | Potency [17] | outcome [18] | Potency [19] | Potency [20]
CN(C)C(=S)SC(=S)N(C)C | inactive | 35.3 µM (active) and 3.06 µM (active) and inactive | inactive | 994 nM (active) and 969 nM (active) and 750 nM (active) | 2.22 µM (active) and 1.22 µM (active) and 266 nM (active) | inactive | inactive | inactive | inactive | 7.08 µM (active) and 545 nM (active) and 2.66 µM (active) | 4.98 µM (active) and 770 nM (active) and 3.76 µM (active) | 1.4 µM (active) and 433 nM (active) and 2.11 µM (active) | inactive | 30.6 µM (active) | 1.98 µM (active) and inactive | -4.94% (inactive) | inactive | inactive | – | –
O=c1[nH]cc(F)c(=O)[nH]1 | inactive | inactive | inactive | – | 28.3 µM (active) and inactive | inactive | inactive | inactive | inactive | inactive | inactive | – | inactive | inactive | 31.8 µM (active) and 24.9 µM (active) and inactive | – | – | – | inactive | inactive
COc1ccc2c(c1)c(CC(=O)O)c(C)n2C(=O)c1ccc(Cl)cc1 | inactive | inactive | inactive | inactive | inactive | inactive | inactive | – | – | inactive | inactive | 61.5 µM (active) | inactive | – | inactive | – | – | – | inactive | –
C1CCC(C(CC2CCCCN2)C2CCCCC2)CC1 (configuration not stated) | 33.5 µM (active) | inactive | inactive | 26.6 µM (active) | 23.7 µM (active) | 26.8 µM (active) | 26.8 µM (active) | – | – | 26.6 µM (active) | 33.5 µM (active) | – | – | 29.8 µM (active) | 6.68 µM (active) | -20.4% (inactive) | inactive | inactive | 29.8 µM (active) | –
O=C1c2c(O)cccc2Cc2cccc(O)c21 | inactive | inactive | inactive | inactive | inactive | inactive | inactive | inactive | – | inactive | inactive | inactive | inactive | inactive | inactive | -3.04% (inactive) | inactive | inactive | inactive | –
CCN(CC)C(=O)c1cccc(C)c1 | inactive | inactive | inactive | inactive | inactive | inactive | inactive | inactive | – | inactive | inactive | inactive | inactive | inactive | inactive | -4.83% (inactive) | – | inactive | inactive | –
O=C(O)c1ccccc1 | inactive | inactive | inactive and 596 nM (active) | inactive | inactive | inactive | inactive | inactive | – | inactive | inactive | inactive | inactive | inactive | inactive | – | – | – | inactive | –
Cc1cc(=O)oc2cc(O)ccc12 | inactive | inactive | inactive | inactive | inactive | inactive | inactive | – | inactive | inactive | inactive | – | inactive | inactive | inactive | -6.81% (inactive) | inactive | inactive | inactive | –
Cc1cn([C@H]2C=C[C@@H](CO)O2)c(=O)[nH]c1=O | inactive | inactive | inactive | inactive | inactive | inactive | inactive | inactive | – | inactive | inactive | inactive | inactive | inactive | inactive | -2.07% (inactive) | inactive | inactive | inactive | –
CC/C(=C(\c1ccccc1)c1ccc(OCCN(C)C)cc1)c1ccccc1 | 61.5 µM (active) and 21.1 µM (active) | inactive and 61.6 µM (active) | inactive | – | – | – | 55.3 µM (active) and inactive | inactive | 12.1 µM (active) and inactive | 25.1 µM (active) [middle of 5 runs] | 27.5 µM (active) and 54.4 µM (active) and 61.1 µM (active) | 54.4 µM (active) [middle of 4 runs] | 24.5 µM (active) and inactive | 61.1 µM (active) [middle of 4 runs] | – | -0.827% (inactive) | – | – | – | –
CCCC[P+](CCCC)(CCCC)CCCC | inactive | inactive | inactive | inactive | inactive | inactive | inactive | – | – | inactive | inactive | inactive | inactive | inactive | – | – | – | – | inactive | –
O=C1OC2(c3ccccc31)c1cc(Br)c(O)c(Br)c1Oc1c2cc(Br)c(O)c1Br | 24.7 µM (active) and 21.1 µM (active) | 11 µM (active) and 19.9 µM (active) and 10.6 µM (active) | inactive | inactive | inactive | inactive | inactive | – | – | 4.93 µM (active) and 9.96 µM (active) and 13.3 µM (active) | inactive | 6.2 µM (active) and 22.3 µM (active) and 11.9 µM (active) | inactive | 6.2 µM (active) and 19.9 µM (active) and 10.6 µM (active) | inactive | -7.26% (inactive) | inactive | inactive | – | –
